# Measurements taken from PubChem BioAssay (NCI).
# The panel holds about 83,000 compounds, 20% with a hit somewhere; the sample as a whole holds those more often.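 The test compound was applied at a single concentration to cells in 96-well plates for 48 hours, and percent growth was recorded.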 Unmarked numbers belong to inactive results. Active and inactive are the calls of the source. The calls were made as follows: active = growth percent below 10; inactive = the rest.
# System: HL-60(TB) leukemia
# Experiment: NCI-60 one-dose screen, 48 h (100 = growth as untreated, 0 = no growth, -100 = all killed)
# Conditions: 10 µM unless noted
row,Compound,growth
1,CCOC(=O)[C@@H](C)C[C@H](Cc1ccccc1)NC(=O)c1csc([C@@H](C[C@H](C(C)C)N(C)C(=O)[C@H](CC)NC(=O)[C@H]2CCCCN2C)OC(C)=O)n1,-26.4% (active)
2,C1CCC([PH+](C2CCCCC2)C2CCCCC2[PH+](C2CCCCC2)C2CCCCC2)CC1.O=C(C1[CH-]CCCC1)C1CCCC[N-]1.[Au] (stereo not given),-39.2% (active)
3,Cn1cc(-c2csc(-c3cn(CCN4CCOCC4)c4ccc(F)cc34)n2)c2cccnc21,1.01% (active)
4,O=[N+]([O-])CC(O)C(Cl)(Cl)Cl (stereo not given),83.7%
5,CC[C@H](NC(=O)[C@H]1CCCCN1C)C(=O)N(C)[C@H](C[C@@H](OC(C)=O)c1nc(C(=O)N[C@@H](Cc2ccccc2)C[C@H](C)C(=O)O)cs1)C(C)C,-21.5% (active)
6,[Cl][Hg][c]1cc[c]([Hg][Cl])o1,22.5%
7,Clc1ccc(N2COOC3(OOC2)C2CC4CC(C2)CC3C4)cc1,-58% (active)
8,COC(=O)[C@@H](C)C[C@H](Cc1ccccc1)NC(=O)c1nc([C@@H](C[C@H](C(C)C)N(C)C(=O)[C@@H](NC(=O)[C@H]2CCCCN2C)C(C)C)OC(C)=O)sc1C,-43.5% (active)
9,CC(C)(N)Cc1ccccc1,94.9%
10,CC1=C(CCCOC(=O)CN)C2=C(C)C3(CC3)[C@@](C)(O)C(=O)C2=C1,75.2%
11,COC(=O)[C@@H](C)C[C@H](Cc1ccccc1)NC(=O)c1csc(CC[C@H](C(C)C)N(C)C(=O)[C@@H](NC(=O)[C@H]2CCCCN2C)C(C)C)n1,-34.4% (active)
12,COC(=O)[C@H](C[C@H](Cc1ccccc1)NC(=O)c1csc([C@@H](C[C@H](C(C)C)N(C)C(=O)[C@@H](NC(=O)[C@H]2CCCCN2C)C(C)C)OC(C)=O)n1)NC(=O)OCc1ccccc1,-30.3% [8.5 µM] (active)
13,CC(=O)O[C@H](C[C@H](C(C)C)N(C)C(=O)[C@@H](NC(=O)[C@H]1CCCCN1C)C(C)(C)C)c1nc(C(=O)N[C@@H](Cc2ccccc2)C[C@H](C)C(=O)O)cs1,-26% (active)
14,C[C@@H]1O[C@@H](O[C@H]2C[C@@H](O)[C@]3(CO)C4C(CC[C@]3(O)C2)[C@@]2(O)CC[C@H](C3=CC(=O)OC3)[C@@]2(C)C[C@H]4O)[C@H](O)[C@H](O)[C@H]1O (stereo not given in full),-53.2% (active)
15,Nc1ccc(Cl)cc1,95%
16,Fc1cccc(NCOOC2(OOCNc3cccc(F)c3)CCCCC2)c1,88.3%
17,COC(=O)[C@@H](NC(=O)c1cn(CCC2CCCCC2)c2ccccc12)C(C)(C)C,60%
18,N#CCCNc1ccccc1,-10.8% (active)
19,COC(=O)[C@@H](C)C[C@H](Cc1ccc(F)cc1)NC(=O)c1csc([C@@H](C[C@H](C(C)C)N(C)C(=O)[C@@H](NC(=O)[C@H]2CCCCN2C)C(C)C)OC(C)=O)n1,-37.5% (active)
20,O=[N+]([O-])c1c(Br)sc(Br)c1[N+](=O)[O-],-11.2% (active)
21,CN1C(=O)C(=Cc2cn(CCCCCCn3c4ccccc4c(=O)c4ccccc43)c3ccccc23)C(=O)N(C)C1=O,79.3%
22,COC(=O)C12CC(NC(=O)c3csc([C@@H](C[C@H](C(C)C)N(C)C(=O)[C@@H](NC(=O)[C@H]4CCCCN4C)C4CC4)OC(C)=O)n3)(C1)C2,-44% (active)
23,CC1(C)N=C(N)N=C(N)N1c1ccc(CCC(=O)Nc2ccc(S(=O)(=O)F)cc2)c(Cl)c1,18.3%

# System: CCRF-CEM leukemia
# Experiment: as above
# Conditions: 10 µM unless noted
row,Compound,growth
1,CCOC(=O)[C@@H](C)C[C@H](Cc1ccccc1)NC(=O)c1csc([C@@H](C[C@H](C(C)C)N(C)C(=O)[C@H](CC)NC(=O)[C@H]2CCCCN2C)OC(C)=O)n1,3.51% (active)
2,CCN(CCO)C(Cc1ccccc1)c1ccccc1 (stereo not given),2.74% (active)
3,C1CCC([PH+](C2CCCCC2)C2CCCCC2[PH+](C2CCCCC2)C2CCCCC2)CC1.O=C(C1[CH-]CCCC1)C1CCCC[N-]1.[Au] (stereo not given),2.64% (active)
4,Cn1cc(-c2csc(-c3cn(CCN4CCOCC4)c4ccc(F)cc34)n2)c2cccnc21,12.4%
5,O=[N+]([O-])c1cc(I)cc([N+](=O)[O-])c1,100%
6,O=[N+]([O-])CC(O)C(Cl)(Cl)Cl (stereo not given),-21.1% (active)
7,N#C[S-].[Au+].c1ccc(CN2[CH-]N(Cc3ccccc3)C(c3ccccc3)=C2c2ccccc2)cc1,1.1% (active)
8,CC[C@H](NC(=O)[C@H]1CCCCN1C)C(=O)N(C)[C@H](C[C@@H](OC(C)=O)c1nc(C(=O)N[C@@H](Cc2ccccc2)C[C@H](C)C(=O)O)cs1)C(C)C,1.98% (active)
9,CC(=O)O[C@H](C[C@H](C(C)C)N(C)C(=O)[C@@H](NC(=O)[C@H]1CCCCN1C)C(C)C)c1cccc(C(=O)N[C@@H](Cc2ccccc2)C[C@H](C)C(=O)O)n1,5.5% (active)
10,[Cl][Hg][c]1cc[c]([Hg][Cl])o1,4.4% (active)
11,Clc1ccc(N2COOC3(OOC2)C2CC4CC(C2)CC3C4)cc1,-50.3% (active)
12,COC(=O)[C@@H](C)C[C@H](Cc1ccccc1)NC(=O)c1nc([C@@H](C[C@H](C(C)C)N(C)C(=O)[C@@H](NC(=O)[C@H]2CCCCN2C)C(C)C)OC(C)=O)sc1C,7.82% (active)
13,CC(C)(N)Cc1ccccc1,100%
14,CC1=C(CCCOC(=O)CN)C2=C(C)C3(CC3)[C@@](C)(O)C(=O)C2=C1,81.1%
15,COC(=O)[C@@H](C)C[C@H](Cc1ccccc1)NC(=O)c1csc(CC[C@H](C(C)C)N(C)C(=O)[C@@H](NC(=O)[C@H]2CCCCN2C)C(C)C)n1,13.8%
16,COC(=O)[C@H](C[C@H](Cc1ccccc1)NC(=O)c1csc([C@@H](C[C@H](C(C)C)N(C)C(=O)[C@@H](NC(=O)[C@H]2CCCCN2C)C(C)C)OC(C)=O)n1)NC(=O)OCc1ccccc1,6.6% [8.5 µM] (active)
17,[Au+].[N-]=C=O.c1ccc(CN2[CH-]N(Cc3ccccc3)C(c3ccccc3)=C2c2ccccc2)cc1,66.8%
18,CNCc1cccnc1,96.6%
19,CC(=O)O[C@H](C[C@H](C(C)C)N(C)C(=O)[C@@H](NC(=O)[C@H]1CCCCN1C)C(C)(C)C)c1nc(C(=O)N[C@@H](Cc2ccccc2)C[C@H](C)C(=O)O)cs1,1.05% (active)

row,Compound,growth
1,C[C@@H]1O[C@@H](O[C@H]2C[C@@H](O)[C@]3(CO)C4C(CC[C@]3(O)C2)[C@@]2(O)CC[C@H](C3=CC(=O)OC3)[C@@]2(C)C[C@H]4O)[C@H](O)[C@H](O)[C@H]1O (stereo not given in full),-12% (active)
2,Nc1ccc(Cl)cc1,98.2%
3,Fc1cccc(NCOOC2(OOCNc3cccc(F)c3)CCCCC2)c1,84.1%
4,COC(=O)[C@@H](NC(=O)c1cn(CCC2CCCCC2)c2ccccc12)C(C)(C)C,72%
5,CCOc1ccccc1C(=O)OCC(Cl)(Cl)Cl,104%
6,CCOP(=O)(Cc1ccc(C#N)cc1)OCC,99.3%
7,N#CCCNc1ccccc1,80.6%
8,C[C@]12CC[C@H]3[C@@H](CC[C@]4(O)C[C@@H](O[C@@H]5O[C@H](CO)[C@@H](O[C@@H]6OC[C@@H](O)[C@H](O)[C@H]6O)[C@H](O)[C@H]5O)CC[C@]34C=O)[C@@]1(O)CC[C@@H]2C1=CC(=O)OC1,-14.5% (active)
9,O=P(N1CC1)(N1CC1)N1CCc2ccccc21,104%
10,COc1cc([C@@H]2c3cc4c(cc3[C@H](OC(C)=O)[C@H]3COC(=O)[C@H]23)OCO4)cc(OC)c1OC,14.4%
11,COC(=O)[C@@H](C)C[C@H](Cc1ccc(F)cc1)NC(=O)c1csc([C@@H](C[C@H](C(C)C)N(C)C(=O)[C@@H](NC(=O)[C@H]2CCCCN2C)C(C)C)OC(C)=O)n1,12.3%
12,N#C[Se]CCN1C(=O)c2ccccc2C1=O,21.1%
13,O=[N+]([O-])c1c(Br)sc(Br)c1[N+](=O)[O-],-18.9% (active)
14,CN1C(=O)C(=Cc2cn(CCCCCCn3c4ccccc4c(=O)c4ccccc43)c3ccccc23)C(=O)N(C)C1=O,109%
15,CCCCCCCC[n+]1ccc2ccccc2c1,43.3%
16,COC(=O)C12CC(NC(=O)c3csc([C@@H](C[C@H](C(C)C)N(C)C(=O)[C@@H](NC(=O)[C@H]4CCCCN4C)C4CC4)OC(C)=O)n3)(C1)C2,17.2%
17,Cn1cc(-c2csc(-c3cn(CCCCN4CCCCC4)c4ccccc34)n2)c2cccnc21,-11% (active)
18,CC1(C)N=C(N)N=C(N)N1c1ccc(CCC(=O)Nc2ccc(S(=O)(=O)F)cc2)c(Cl)c1,44.9%
